According to PubChem BioAssay AID1159580 (chemical genetic matrix, 2015):
The whole screen tested about 5,500 compounds, of which about 2,000 (36%) were called active. Another 18% or so got no clear call; they are omitted. Rule as the data show it: active = normalized growth mostly below about 0.91 (no sharp cut-off); inconclusive = no clear call, values can overlap the other calls; inactive = mostly above about 0.92. Some of the results follow.

Test: chemical genetic growth profiling, strain panel (AID 1159580);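 also: tested at 20 µM; growth read once vehicle control cultures reached saturation at 30 °C; 1 = growth at the plate median or of vehicle wells; lower values mean less growth of the strain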
Settings: growth OD

Measured: normalized growth

CN(C)CC/C=C1\c2ccccc2Sc2ccc(Cl)cc21
active: S. cerevisiae deletion strains, locus YJR066W, strain TOR1, stronger effect = lower value 0.815 | S. cerevisiae deletion strains, locus YKL160W, strain elf1, stronger effect = lower value 0.867 | S. cerevisiae deletion strains, locus YLR027C, strain aat2, stronger effect = lower value 0.881 | S. cerevisiae deletion strains, locus YLR039C, strain RIC1, stronger effect = lower value 1.5 [resistant] | S. cerevisiae deletion strains, locus YLR258W, strain gsy2, stronger effect = lower value 0.894 | S. cerevisiae deletion strains, locus YLR262C, strain YPT6, stronger effect = lower value 1.62 [resistant] | S. cerevisiae deletion strains, locus YLR342W, strain FKS1 (second series), stronger effect = lower value 0.667 | S. cerevisiae deletion strains, locus YLR342W, strain FKS1, stronger effect = lower value 0.724 | S. cerevisiae deletion strains, locus YLR370C, strain arc18, stronger effect = lower value 0.749 | S. cerevisiae deletion strains, locus YLR418C, strain cdc73, stronger effect = lower value 0.661 | S. cerevisiae deletion strains, locus YMR058W, strain fet3, stronger effect = lower value 0.775 | S. cerevisiae deletion strains, locus YMR231W, strain pep5, stronger effect = lower value 0.0779 | S. cerevisiae deletion strains, locus YNL209W, strain ssb2, stronger effect = lower value 0.665 | S. cerevisiae deletion strains, locus YOL006C, strain TOP1, stronger effect = lower value 0.42 | S. cerevisiae deletion strains, locus YOR070C, strain gyp1, stronger effect = lower value 0.804 | S. cerevisiae deletion strains, locus YOR083W, strain WHI5, stronger effect = lower value 0.735 | S. cerevisiae deletion strains, locus YOR106W, strain vam3, stronger effect = lower value 0.393 | S. cerevisiae deletion strains, locus YOR270C, strain vph1, stronger effect = lower value 0.41 | S. cerevisiae deletion strains, locus YOR290C, strain snf2, stronger effect = lower value 0.818 | S. cerevisiae deletion strains, locus YPL051W, strain arl3, stronger effect = lower value 0.76 | S. cerevisiae deletion strains, locus YPL078C, strain atp4, stronger effect = lower value 0.835 | S. cerevisiae deletion strains, locus YPL106C, strain sse1, stronger effect = lower value 0.802 | S. cerevisiae deletion strains, locus YPR163C, strain tif3, stronger effect = lower value 0.827
inactive: S. cerevisiae deletion strains, locus YJR043C, strain POL32, stronger effect = lower value 1.03 | S. cerevisiae deletion strains, locus YJR075W, strain HOC1, stronger effect = lower value 0.884 | S. cerevisiae deletion strains, locus YKL009W, strain mrt4, stronger effect = lower value 0.989 | S. cerevisiae deletion strains, locus YKL068W, stronger effect = lower value 1.01 | S. cerevisiae deletion strains, locus YKL085W, strain MDH1 (second series), stronger effect = lower value 1.03 | S. cerevisiae deletion strains, locus YKL085W, strain MDH1, stronger effect = lower value 1.03 | S. cerevisiae deletion strains, locus YKL190W, strain CNB1, stronger effect = lower value 0.982 | S. cerevisiae deletion strains, locus YKR026C, strain gcn3, stronger effect = lower value 0.992 | S. cerevisiae deletion strains, locus YKR091W, strain srl3, stronger effect = lower value 0.987 | S. cerevisiae deletion strains, locus YLL001W, strain dnm1, stronger effect = lower value 0.904 | S. cerevisiae deletion strains, locus YLL026W, stronger effect = lower value 0.981 | S. cerevisiae deletion strains, locus YLL041C, strain sdh2, stronger effect = lower value 0.993 | S. cerevisiae deletion strains, locus YLR058C, strain SHM2, stronger effect = lower value 0.933 | S. cerevisiae deletion strains, locus YLR102C, strain apc9, stronger effect = lower value 1.02 | S. cerevisiae deletion strains, locus YLR113W, strain HOG1, stronger effect = lower value 0.915 | S. cerevisiae deletion strains, locus YLR221C, strain rsa3, stronger effect = lower value 0.947 | S. cerevisiae deletion strains, locus YLR262C, strain YPT6 (second series), stronger effect = lower value 1.1 | S. cerevisiae deletion strains, locus YLR268W, strain sec22, stronger effect = lower value 1.01 | S. cerevisiae deletion strains, locus YLR320W, strain mms22, stronger effect = lower value 0.951 | S. cerevisiae deletion strains, locus YLR330W, strain CHS5, stronger effect = lower value 0.999 | S. cerevisiae deletion strains, locus YLR357W, strain rsc2, stronger effect = lower value 0.935 | S. cerevisiae deletion strains, locus YLR371W, strain rom2, stronger effect = lower value 1.01 | S. cerevisiae deletion strains, locus YLR384C, strain iki3, stronger effect = lower value 0.987 | S. cerevisiae deletion strains, locus YML016C, strain PPZ1, stronger effect = lower value 0.994 | S. cerevisiae deletion strains, locus YML032C, strain rad52, stronger effect = lower value 0.947 | S. cerevisiae deletion strains, locus YML120C, strain ndi1, stronger effect = lower value 0.998 | S. cerevisiae deletion strains, locus YML124C, strain tub3, stronger effect = lower value 1.02 | S. cerevisiae deletion strains, locus YMR078C, strain ctf18, stronger effect = lower value 1.02 | S. cerevisiae deletion strains, locus YMR125W, strain sto1, stronger effect = lower value 0.923 | S. cerevisiae deletion strains, locus YMR129W, stronger effect = lower value 1 | S. cerevisiae deletion strains, locus YMR205C, strain PFK2, stronger effect = lower value 0.921 | S. cerevisiae deletion strains, locus YMR223W, strain ubp8, stronger effect = lower value 0.935 | S. cerevisiae deletion strains, locus YMR307W, strain GAS1, stronger effect = lower value 0.903 | S. cerevisiae deletion strains, locus YNL067W, strain RPL9B, stronger effect = lower value 0.929 | S. cerevisiae deletion strains, locus YNL071W, strain lat1, stronger effect = lower value 0.934 | S. cerevisiae deletion strains, locus YNL183C, strain NPR1, stronger effect = lower value 0.872 | S. cerevisiae deletion strains, locus YNL233W, strain BNI4, stronger effect = lower value 0.891 | S. cerevisiae deletion strains, locus YNL248C, strain rpa49, stronger effect = lower value 0.917 | S. cerevisiae deletion strains, locus YNL250W, strain rad50, stronger effect = lower value 1.03 | S. cerevisiae deletion strains, locus YNL271C, strain bni1, stronger effect = lower value 1.01 | S. cerevisiae deletion strains, locus YNL298W, strain CLA4, stronger effect = lower value 1 | S. cerevisiae deletion strains, locus YNL307C, strain MCK1, stronger effect = lower value 0.999 | S. cerevisiae deletion strains, locus YNL322C, strain KRE1 (second series), stronger effect = lower value 1.03 | S. cerevisiae deletion strains, locus YNR049C, strain mso1, stronger effect = lower value 0.996 | S. cerevisiae deletion strains, locus YNR052C, strain pop2, stronger effect = lower value 0.964 | S. cerevisiae deletion strains, locus YOL012C, strain htz1 1.87 | S. cerevisiae deletion strains, locus YOL147C, strain pex11, stronger effect = lower value 1.02 | S. cerevisiae deletion strains, locus YOR001W, strain rrp6, stronger effect = lower value 0.935 | S. cerevisiae deletion strains, locus YOR061W, strain CKA2, stronger effect = lower value 0.941 | S. cerevisiae deletion strains, locus YOR069W, strain VPS5, stronger effect = lower value 1 | S. cerevisiae deletion strains, locus YOR080W, strain dia2, stronger effect = lower value 0.975 | S. cerevisiae deletion strains, locus YOR136W, strain idh2, stronger effect = lower value 1.02 | S. cerevisiae deletion strains, locus YOR144C, strain elg1, stronger effect = lower value 1.01 | S. cerevisiae deletion strains, locus YOR184W, strain ser1, stronger effect = lower value 1.06 | S. cerevisiae deletion strains, locus YOR231W, strain MKK1, stronger effect = lower value 0.869 | S. cerevisiae deletion strains, locus YOR265W, strain rbl2, stronger effect = lower value 0.974 | S. cerevisiae deletion strains, locus YOR316C, strain cot1, stronger effect = lower value 1.02 | S. cerevisiae deletion strains, locus YPL240C, strain hsp82, stronger effect = lower value 0.981 | S. cerevisiae deletion strains, locus YPL241C, strain CIN2, stronger effect = lower value 1.01 | S. cerevisiae deletion strains, locus YPL256C, strain CLN2, stronger effect = lower value 0.95 | S. cerevisiae deletion strains, locus YPR119W, strain clb2, stronger effect = lower value 1.03 | S. cerevisiae deletion strains, locus YPR141C, strain kar3, stronger effect = lower value 1.02 | S. cerevisiae deletion strains, locus YPR167C, strain met16, stronger effect = lower value 1.01 | S. cerevisiae deletion strains, strain wtn01, stronger effect = lower value 0.937 | S. cerevisiae strains, strain wild type, stronger effect = lower value 0.956
